Vif-APOBEC3G blk: qHTS for Inhibitors of Vif-A3G Interactions: qHTS; DNA dC->dU-editing enzyme APOBEC-3G (Homo sapiens), Q9HC16; HeLa A3G-eYFP + Vif (tagged APOBEC3G with the HIV-1 protein that degrades it), YFP fluorescence, overnight; Potency, µM (top dose mostly 46.1 µM), for inactives: at the top dose activity, negative = active, actives largely listed as inhibitors; actives 0.076% (n = 410,000); also: potency is read from the fitted curve at half-maximal effect; % is scaled to controls: 0 for no effect and ±100 for the full control effect; nearly all actives have a fitted effect of over 60% in size
Target sequence (Q9HC16 whole entry, looked up): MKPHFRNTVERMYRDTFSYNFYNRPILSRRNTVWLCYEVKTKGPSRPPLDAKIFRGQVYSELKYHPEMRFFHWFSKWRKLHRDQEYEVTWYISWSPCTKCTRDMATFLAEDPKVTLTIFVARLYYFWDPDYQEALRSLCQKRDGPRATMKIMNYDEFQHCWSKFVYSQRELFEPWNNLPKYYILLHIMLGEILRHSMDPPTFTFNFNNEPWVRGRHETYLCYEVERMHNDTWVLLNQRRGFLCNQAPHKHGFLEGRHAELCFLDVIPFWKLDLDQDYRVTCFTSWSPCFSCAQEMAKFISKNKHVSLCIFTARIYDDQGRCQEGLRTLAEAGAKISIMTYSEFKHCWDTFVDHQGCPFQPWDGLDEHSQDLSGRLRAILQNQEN
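Read-out is eYFP fluorescence (Ex 488/Em 500-530) from Vif-expressing HeLa A3G-eYFP cells; more signal means A3G escaped Vif-mediated degradation. Cells plated overnight, compound pinned in, incubated overnight at 37 deg C.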
SW480 rereplic: A quantitative high throughput screen for small molecules that induce DNA re-replication in SW480 colon adenocarcinoma cells | Potency, µM (series often up to 46.1 µM), for inactives: top-dose re-replication activation, most hits filed as activators | AID 624297, 2012 | SW480 DNA re-replication, Hoechst DNA content imaging, 48 h | actives 1.8% (n = 340,000); also: potency is read from the fitted curve at half-maximal effect; % of control where 0% means no effect; nearly all actives have a fitted effect of over 55% in size
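Per well, 250 cells were exposed to pinned compound for 48 hr. Nuclear DNA was visualised with Hoechst (40 min, 37 C) and total object intensity recorded by fluorescence scanning.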
Vif-A3F inh: qHTS for Inhibitors of Vif-A3F Interactions: qHTS; Potency, µM (top dose mostly 46.1 µM), without a hit: at the highest dose activity, negative = active; AID 602313, 2012; actives 0.2% (n = 390,000); HeLa A3F-eYFP + Vif (tagged APOBEC3F with the HIV-1 protein that degrades it), YFP fluorescence increase; also: potency is read from the fitted curve at half-maximal effect; % of control where 0% means no effect; nearly all actives have a fitted effect of over 65% in size
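HeLa cells stably expressing Vif plus C-terminally eYFP-tagged A3F were seeded, incubated overnight at 37 deg C, dosed with compound, incubated overnight again at 37 deg C. Yellow fluorescence (Ex 488/Em 500-530) reported blocked Vif-mediated A3F-eYFP degradation.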
IL-1B inflam inh: qHTS for Inhibitors of Inflammasome Signaling: IL-1-beta AlphaLISA Primary Screen. THP-1 LPS/ATP IL-1B secretion, AlphaLISA, 16 h; stronger effect = lower value. activity change, % at 57.5 µM. actives 4.7% (n = 360,000); in the data active = activity change below about -50%; inconclusive = mostly about -30% to -49%; also: % is scaled to controls: 0 for no effect and ±100 for the full control effect
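Secreted IL-1B measured by AlphaLISA bead assay after 16 h compound exposure of THP-1 cells; compounds (final up to 57.5 uM) added 1 h before LPS (250 ng/mL) and ATP (1.25 mM) stimulation; lower signal means less secretion.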
MCF10A rereplic: A quantitative high throughput screen for small molecules that induce DNA re-replication in MCF 10a normal breast cells; MCF 10A DNA re-replication, Hoechst nuclear intensity, 48 h; Potency, µM (titrated, usually from 46.1 µM), without a hit: top-dose activity, positive = re-replication, usual class: activators; actives 2.9% (n = 350,000); AID 624296, 2012; also: potency is read from the fitted curve at half-maximal effect; % of control where 0% means no effect; nearly all actives have a fitted effect of over 50% in size
Giardia killer: Small Molecules that selectively kill Giardia lamblia: qHTS | actives 0.15% (n = 340,000) | activity change, % at 7.66 µM, hits read low | AID 540267, 2011 | Giardia lamblia trophozoite viability; in the data active = activity change below about -80%; inconclusive = between about -30% and that limit;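 also: parasites exposed to compound for two days anaerobically before the ATP read; % is scaled to controls: 0 for no effect and ±100 for the full control effect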
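Killing of trophozoites was scored by loss of ATP luminescence after a 48 hrs anaerobic exposure to compounds at 37 deg C, using 100 cells per well.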
* marks the source's active call; other numbers are inactive results; ? = inconclusive; . = not tested or not shown; [ ] = dose if it differs, or a comment. A selection: hits, their analogues and other compounds. The true share with any hit is near 6.9%. Unless noted, calls follow the shape of the dose curve; as a rule, active = well fitted curve in the direction sought with a large enough effect; inconclusive = small, poorly fitted or top-dose-only effect, or another doubt; inactive = no such curve, though single readings can be large; an effect the other way counts as inactive or inconclusive.

SMILES	Vif-APOBEC3G blk	SW480 rereplic	Vif-A3F inh	IL-1B inflam inh	MCF10A rereplic	Giardia killer
Cc1ccccc1Cn1c(-c2cncs2)nc2ccccc21	-14%	12%	-5%	-52*	?	-4
O=C(/C=C/c1ccc([N+](=O)[O-])cc1)c1ccccc(=O)c1O	?	5.8µM*	?	-98*	2.9µM*	4
COCCNC(=O)Nc1ccc2nc(-c3cccs3)c(-c3cccs3)nc2c1	0%	?	-8%	-54*	23µM*	17
Cc1ccc(S(=O)(=O)N2CCOCC2)cc1C(=O)Nc1ccccc1C(=O)O	-1%	.	-2%	.	.	.
CC(=O)N1CCN(c2ccc(NCc3ccc(-c4cccc(Cl)c4)o3)cc2)CC1	0%	?	-16%	.	21µM*	-23
COC(=O)c1sc(N)c(C(=O)OC)c1Cn1ncc(Cl)c(Cl)c1=O	-24%	?	3%	-89*	?	13
COc1ccc(NC(=O)C2CCCN(c3nc(C)cc(C)n3)C2)cc1 (configuration not stated)	7%	-24%	-2%	5	2.9µM*	7
O=[N+]([O-])c1cccc2nc3ccccc3c(NCCCn3ccnc3[N+](=O)[O-])c12	-11%	?	11%	-102*	?	-95*
COc1cccc(NC(=O)C2CC(=O)N(c3ccc(Br)cc3)C2)c1 (configuration not stated)	2%	.	-1%	.	.	.
CCn1c(NCc2cccc(Cl)c2)nc2ccccc21	1%	.	-2%	.	.	.
CCCCn1cc(S(=O)(=O)c2ccc(OC)cc2)c(=O)c2cc(CC)ccc21	-9%	.	-7%	.	.	.
Cc1ccc(-c2nnc(Nc3ccc4c(c3)OCO4)c3ccccc23)cc1S(=O)(=O)NCCO	?	-1%	-1%	-9	?	14
CCn1nc(NC(=O)c2ccco2)c2cc3cc(C)ccc3nc21	-5%	18µM*	6%	-50*	?	5
COc1ccccc1C(=O)N1CCN(Cc2cc(=O)oc3cc(C)ccc23)CC1	4%	.	-5%	.	.	.
CCOC(=O)/C(=N/Nc1ccc(Cl)cc1)S(=O)(=O)c1ccccc1	-2%	22%	0%	-69*	0%	-6
O=C(CCCOc1ccc(Cl)cc1Cl)Nc1ccccc1C(=O)O	-1%	2%	7%	30	4%	1
O=C(CSc1ncnc2nc[nH]c12)c1ccccc1	-18%	4%	7%	-9	?	-11
COC(=O)c1cc(CSC(=N)N)ccc1OCCC(C)C	2%	225%	-13%	-85*	?	6
Cc1[nH]c2ccccc2c1/C=N/Nc1ccc([N+](=O)[O-])cc1S(=O)(=O)Nc1ccc(Cl)cc1	-8%	-2%	?	1	9%	0
CCc1ccc(NC(=O)CC2C(=O)N(c3cccc(C)c3)C(=O)N2Cc2cccs2)cc1 (configuration not stated)	4%	.	7%	.	.	.
CCOc1ccc(NC(=O)COC(=O)c2ncc(Cl)c(Cl)c2Cl)cc1	1%	0%	3%	7	6%	33
CC(=O)c1ccc(NS(=O)(=O)c2ccc(-n3cccn3)cc2)cc1	2%	.	1%	.	.	.
COc1cc2c(cc1NC(=O)CN(C)Cc1ccc(OC)c(OC)c1)oc1ccccc12	1%	18µM*	-5%	-25	9.2µM*	25
CC1CCCCN1S(=O)(=O)c1ccc2c(c1)oc(=O)n2CC(=O)Nc1ccc(Cl)cc1 (configuration not stated)	-2%	.	-7%	.	.	.
COc1ccc(OC)c2nc3c(C(=O)NCCN(C)C)cccc3nc12	1%	?	-21%	-100*	?	-10
CCN1C(=O)c2cccc3c(N)ccc(c23)C1=O	?	5%	?	0	5%	0

Screening data: PubChem, National Center for Advancing Translational Sciences (NCATS)
